Experimental data reported in PMC12431657, “Discovery and mechanistic insights of dibenzoylmethane as a broad spectrum inhibitor of coronavirus” (PLOS Pathogens, 2025).
Counter-ions that a name gives are not always drawn. Like-named read-outs stand apart in the source and are kept apart here. Hit rate of the full screen: of about 3,300 compounds, about 60 (2%) showed an effect of 50% or more. The full list was thinned out, with strong results kept by preference.

Tested on: HCoV-OC43
Design: species or system RD; HTS, protection from HCoV-OC43 induced cell death, luminescent cell viability (CellCounting-Lite 2.0), inhibition rate
Details: 24 h post infection, 1 h compound pre-incubation, 10 µM, inhibitor

Row | Structure (SMILES) | OC43 Inhibition rate [%] | OC43 Inhibition rate (OC43 Inhibition rate, 24 h) [%]
1 | COc1cc([C@@H]2[C@H]3CO[C@@]4(O)C(=O)[C@@H]2C=C([C@H]2Oc5cc(O)cc(O)c5C(=O)[C@@H]2O)[C@@H]34)ccc1O [Silydianin] | -0.1 | –
2 | O=C(/C=C/c1ccccc1)OCc1ccccc1 [Benzyl cinnamate] | 2 | –
3 | O=C(CCCCCCCCc1ccc(O)c(O)c1)c1c(O)cccc1O [Malabaricone C] | 12.2 | –
4 | O=C(CCCCCCCCc1ccc(O)cc1)c1c(O)cccc1O [Malabaricone B] | 54 | –
5 | O=C(CCc1ccc(O)cc1)c1c(O)cc(O)cc1O [Phloretin] | -0.3 | –
6 | CCCCCCCCCCCCCCCCCCCCC [Heneicosane] | -0.3 | –
7 | CO[C@H]1[C@@H](O)[C@H](O[C@@H]2[C@@H](C)O[C@@H](O[C@H]3CC[C@@]4(C)[C@@H](CC[C@@]56O[C@@]57CC[C@@H](C(C)=O)[C@@]7(C)[C@H](OC(C)=O)[C@@H](OC(=O)c5ccccc5)[C@H]46)C3)C[C@H]2OC)O[C@H](C)[C@H]1O [Tenacissoside I] | -4 | –
8 | Cc1ccc(O)c(O)c1 [4-Methylcatechol] | -0.9 | –
9 | COc1cc(O)c(C(=O)/C=C/c2ccccc2)c(O)c1 [Pinostrobin chalcone] | 0 | –
10 | COc1cc(O)c(C(=O)/C=C/c2ccccc2)c(OC)c1 [Flavokawain B] | 58.3 | –
11 | COc1cc(O)c(C(=O)/C=C/c2ccc(O)cc2)c(OC)c1 [Flavokawain C] | 4.2 | –
12 | O=C(N[C@@H](c1ccccc1)[C@@H](O)C(=O)O)c1ccccc1 [N-Benzoyl-(2R,3S)-3-phenylisoserine] | 0.3 | –
13 | C/C=C(/C)C(=O)O [Angelic acid] | -0.3 | –
14 | CC(=O)OC/C1=C/C[C@H]2[C@@H](/C=C(\C)C(=O)[C@@]3(OC(C)=O)C[C@H](C)[C@H](OC(=O)c4ccccc4)[C@@H]3[C@H]1OC(C)=O)C2(C)C [Euphorbia factor L7b] | 8.6 | –
15 | CC(=O)OC/C1=C\[C@H]2[C@@H](OC(=O)/C=C/c3ccccc3)[C@@H](C)C[C@]2(OC(C)=O)C(=O)/C(C)=C/[C@@H]2[C@H](CC1)C2(C)C [Euphorbia factor L7a] | 75.3 | –
16 | CCOC(=O)/C=C/c1ccccc1 [Ethyl cinnamate] | -1.2 | –
17 | COc1cccc(-c2oc3ccccc3c(=O)c2O)c1 [3'-Methoxyflavonol] | -2 | –
18 | O[C@H]1[C@H]2c3cc4c(cc3CN3CC[C@H](C[C@@H]1O)[C@H]23)OCO4 [Dihydrolycorine] | 0 | –
19 | O[C@H]1[C@H]2c3cc4c(cc3CN3CCC(=C[C@@H]1O)[C@H]23)OCO4 [Lycorine] | 60.9 | –
20 | c1cc2c(c3c1CC1c4cc5c(cc4CCN1C3)OCO5)OCO2 (racemic) [(±)-Stylopine] | -0.3 | –
21 | OCc1cccc2ccccc12 [1-Naphthalenemethanol] | 2.9 | –
22 | CC(C)=CCC[C@](C)(O[C@@H]1O[C@H](CO)[C@@H](O)[C@H](O)[C@H]1O)[C@H]1CC[C@]2(C)[C@@H]1[C@H](O)C[C@@H]1[C@@]3(C)CC[C@H](O)C(C)(C)[C@@H]3CC[C@]12C [Ginsenoside C-K] | 38.7 | –
23 | COc1cc(/C=C/C(=O)OC[C@H]2O[C@H](O[C@]3(CO)O[C@H](CO)[C@@H](O)[C@@H]3O)[C@H](O)[C@@H](O)[C@@H]2O)cc(OC)c1O [Sibiricose A1] | 2.3 | –
24 | COc1ccc2cc1Oc1ccc(cc1)C[C@H]1c3cc(c(OC)cc3CCN1C)Oc1c(O)c(OC)cc3c1[C@H](C2)N(C)CC3 [Fangchinoline] | 41.6 | –

Row | Structure (SMILES) | OC43 Inhibition rate [%] | OC43 Inhibition rate (OC43 Inhibition rate, 24 h) [%]
25 | COc1cc2c3cc1Oc1c(OC)c(OC)cc4c1[C@@H](Cc1ccc(O)c(c1)Oc1ccc(cc1)C[C@@H]3N(C)CC2)N(C)CC4 [Berbamine] | 0 | –
26 | COc1ccc2cc1Oc1ccc(cc1)C[C@H]1c3cc(c(OC)cc3CCN1C)Oc1c(OC)c(OC)cc3c1[C@H](C2)N(C)CC3 [tetrandrine] | 79.7 | –
27 | Oc1ccc(CC2NCCc3cc(O)c(O)cc32)cc1 (centres unmarked) [Higenamine (hydrochloride)] | 0.1 | –
28 | Oc1ccc2[nH]ccc2c1 [5-Hydroxyindole] | 1.1 | –
29 | COc1c2c(cc3oc(CO)cc(=O)c13)O[C@H](C(C)(C)O)C2 [Cimifugin] | 0.3 | –
30 | OC1COC(O)CO1 (centres unmarked) [1,4-Dioxane-2,5-diol] | 1.3 | –
31 | CC(C)c1ccc2c(c1)CC[C@H]1[C@](C)(C(=O)O)CCC[C@]21C [Dehydroabietic acid] | -0.5 | –
32 | COc1c(C(C)C)cc2c(c1O)[C@@]1(C(=O)O)CCCC(C)(C)[C@@H]1CC2 [12-O-Methylcarnosic acid] | 54.1 | –
33 | CC(C)c1cc2c(c(O)c1O)[C@@]13CCCC(C)(C)[C@@H]1C[C@@H]2OC3=O [Carnosol] | -0.4 | –
34 | COc1cc(C=CC(=O)O)cc(OC)c1O (stereo in doubt) [Sinapinic acid] | 1.1 | –
35 | NC1CCN(c2nc3c(cc2F)c(=O)c(C(=O)O)cn3-c2ccc(F)cc2F)C1 (centres unmarked) [Tosufloxacin (tosylate hydrate)] | 58.8 | –
36 | CCn1cc(C(=O)O)c(=O)c2ccc(C)nc21 [Nalidixic acid] | 0.1 | –
37 | O=C(O)C(O)c1ccc(O)c(O)c1 (centres unmarked) [3,4-Dihydroxymandelic acid] | -0.2 | –
38 | CC(C)=CCC/C(C)=C/Cc1cc(-c2coc3cc(O)ccc3c2=O)ccc1O [Corylifol A] | -2.2 | –
39 | CCCC(=O)C(=O)O [2-Oxovaleric acid] | -0.9 | –
40 | COc1ccc(/C=C/C(=O)O)cc1 [4-Methoxycinnamic acid] | – | -0.5
41 | CSCC[C@H](NC(C)=O)C(=O)O [N-Acetyl-L-methionine] | 0.8 | –
42 | C[C@@H]1CC[C@@]2(OC1)O[C@H]1C[C@H]3[C@@H]4CC=C5C[C@@H](O[C@@H]6O[C@H](CO)[C@@H](O)[C@H](O[C@@H]7O[C@H](CO)[C@@H](O)[C@H](O)[C@H]7O)[C@H]6O[C@@H]6O[C@@H](C)[C@H](O)[C@@H](O)[C@H]6O)CC[C@]5(C)[C@H]4CC[C@]3(C)[C@H]1[C@@H]2C [Gracillin] | 7 | –
43 | C[C@@H]1CC[C@@]2(OC1)O[C@H]1C[C@H]3[C@@H]4CC=C5C[C@@H](O)C[C@@H](O[C@@H]6O[C@H](C)[C@H](O)[C@H](O[C@@H]7OC[C@@H](O)[C@H](O)[C@H]7O)[C@H]6O[C@@H]6O[C@H](CO)[C@@H](O)[C@H](O)[C@H]6O)[C@]5(C)[C@H]4CC[C@]3(C)[C@H]1[C@@H]2C [Saponin C, from Liriope muscari] | 66.4 | –
44 | C[C@@H]1CC[C@@]2(OC1)O[C@H]1C[C@H]3[C@@H]4CC=C5C[C@@H](O[C@@H]6O[C@H](CO)[C@@H](O)[C@H](O)[C@H]6O[C@@H]6O[C@@H](C)[C@H](O)[C@@H](O)[C@H]6O)CC[C@]5(C)[C@H]4CC[C@]3(C)[C@H]1[C@@H]2C [Prosapogenin A] | -12 | –
45 | C[C@H]1CC[C@@]2(OC1)O[C@H]1C[C@H]3[C@@H]4CC=C5C[C@@H](O[C@@H]6O[C@H](CO)[C@@H](O)[C@H](O[C@@H]7OC[C@@H](O)[C@H](O)[C@H]7O)[C@H]6O[C@@H]6O[C@@H](C)[C@H](O)[C@@H](O)[C@H]6O)CC[C@]5(C)[C@H]4CC[C@]3(C)[C@H]1[C@@H]2C [Liriope muscari baily saponins C] | 66.1 | –
46 | C[C@@H]1CC[C@@]2(OC1)O[C@H]1C[C@H]3[C@@H]4CC=C5C[C@@H](O)C[C@@H](O[C@@H]6O[C@H](C)[C@H](O)[C@H](O[C@@H]7OC[C@@H](O)[C@H](O)[C@H]7O)[C@H]6O[C@@H]6O[C@@H](C)[C@H](O)[C@@H](O)[C@H]6O)[C@]5(C)[C@H]4CC[C@]3(C)[C@H]1[C@@H]2C [Ophiopogonin D'] | – | -0.3
47 | C[C@@H]1CC[C@@]2(OC1)O[C@H]1C[C@H]3[C@@H]4CC=C5C[C@@H](O)C[C@@H](O[C@@H]6O[C@H](C)[C@H](O)[C@H](O[C@@H]7OC[C@@H](O)[C@H](O)[C@H]7O)[C@H]6O[C@@H]6O[C@@H](C)[C@H](O)[C@@H](O)[C@H]6O)[C@]5(C)[C@H]4CC[C@]3(C)[C@H]1[C@@H]2C [Ophiopogonin D] | – | 1.6
48 | C[S+]([O-])CCCC/C(=N\OS(=O)(=O)O)S[C@@H]1O[C@H](CO)[C@@H](O)[C@H](O)[C@H]1O (some centres unmarked) [Glucoraphanin] | -2.3 | –

Row | Structure (SMILES) | OC43 Inhibition rate [%] | OC43 Inhibition rate (OC43 Inhibition rate, 24 h) [%]
49 | CC(C)=CCC[C@](C)(O)[C@H]1CC[C@]2(C)[C@@H]1[C@H](O)C[C@@H]1[C@@]3(C)CC[C@H](O)C(C)(C)[C@@H]3[C@@H](O[C@@H]3O[C@H](CO)[C@@H](O)[C@H](O)[C@H]3O[C@@H]3OC[C@@H](O)[C@H](O)[C@H]3O)C[C@]12C [Notoginsenoside R2] | 0.5 | –
50 | CSSSC [Dimethyl trisulfide] | -0.3 | –
51 | COc1ccc2cc3[n+](cc2c1O)CCc1cc2c(cc1-3)OCO2 [Berberrubine (chloride)] | -0.4 | –
52 | CC1(C)O[C@H]1COc1c2ccoc2cc2oc(=O)ccc12 [Oxypeucedanin] | 0.5 | –
53 | C[C@@H]1O[C@@H](O[C@@H]2C(=O)c3c(O)cc(O)cc3O[C@@H]2c2ccc(O)c(O)c2)[C@H](O)[C@H](O)[C@H]1O [Isoastilbin] | 4.2 | –
54 | C/C=C/C[C@@H](C)[C@@H](O)[C@H]1C(=O)N[C@@H](C(C)C)C(=O)N(C)CC(=O)N(C)[C@@H](CC(C)C)C(=O)N[C@@H](C(C)C)C(=O)N(C)[C@@H](CC(C)C)C(=O)N[C@@H](C)C(=O)N[C@H](C)C(=O)N(C)[C@@H](CC(C)C)C(=O)N(C)[C@@H](CC(C)C)C(=O)N(C)[C@@H](C(C)C)C(=O)N1C [Cyclosporin D] | 68 | –
55 | O=C1O[C@H]([C@@H](O)CO)C(O)=C1OP(=O)(O)O [L-Ascorbic acid 2-phosphate (trisodium)] | 9.8 | –
56 | CCCCCCCCCCCCCCCCCCC(=O)O [Nonadecanoic acid] | -0.5 | –
57 | COC(=O)C1=C(O)c2ccccc2C(=O)[C@]1(CC=C(C)C)C1=CC(=O)c2ccccc2C1=O [Rubipodanone A] | 58.8 | –
58 | CC(C)=CCC1=C(O)C(=O)c2ccccc2C1=O [Lapachol] | 27.9 | –
59 | CC(C)=CCC1=CC(=O)c2ccccc2C1=O [Deoxylapachol] | 3.8 | –
60 | Nc1ncnc2c1ncn2[C@@H]1O[C@H](COP(=O)(O)O)[C@@H](O)[C@H]1O [Adenosine monophosphate] | – | 0
61 | C1CCN2C[C@H]3C[C@H](CN4CCCC[C@@H]34)[C@H]2C1 [(+)-Sparteine] | – | 6
62 | C=C(C)[C@H](CC=C(C)C)Cc1c(O)cc(OC)c2c1O[C@H](c1ccc(O)cc1O)CC2=O [Kurarinone] | 0 | –
63 | C=C(C)[C@H](CC=C(C)C)Cc1c(O)cc(O)c2c1O[C@H](c1ccc(O)cc1O)CC2=O [sophoraflavanone G] | 39.8 | –
64 | C=C(C)[C@H](CC=C(C)C)Cc1c(O)cc(OC)c2c1O[C@H](c1ccc(O)cc1OC)CC2=O [(2S)-2'-Methoxykurarinone] | 98.5 | –
65 | CC1(C)CC[C@]2(C(=O)O[C@@H]3O[C@H](CO)[C@@H](O)[C@H](O)[C@H]3O)CC[C@]3(C)C(=CC[C@@H]4[C@@]5(C)CC[C@H](O[C@@H]6O[C@H](C(=O)O)[C@@H](O)[C@H](O)[C@H]6O[C@H]6OC[C@@H](O)[C@H](O)[C@H]6O)C(C)(C)[C@@H]5CC[C@]43C)[C@@H]2C1 [Pseudoginsenoside RT1] | 0.7 | –
66 | O=c1c2cc(O[C@@H]3O[C@H](CO)[C@@H](O)[C@H](O)[C@H]3O)c(O)cc2oc2cc(O)c([C@@H]3O[C@H](CO)[C@@H](O)[C@H](O)[C@H]3O)c(O)c12 [Neomangiferin] | 3 | –
67 | COC[C@@H](Cc1ccc(OC)c(OC)c1)[C@@H](COC)Cc1ccc(OC)c(OC)c1 [Phyllanthin] | 0.2 | –
68 | C/C=C(/C)C(=O)O[C@H]1C(C)=C[C@]23C(=O)[C@@H](C=C4COC(C)(C)O[C@H]4[C@]12O)[C@H]1[C@@H](C[C@H]3C)C1(C)C [Ingenol-5,20-acetonide-3-O-angelate] | 69.8 | –
69 | CC1=C[C@]23C(=O)[C@@H](C=C4COC(C)(C)O[C@H]4C2(O)[C@H]1O)[C@H]1[C@@H](C[C@H]3C)C1(C)C (some centres unmarked) [Ingenol-5,20-acetonide] | -2.5 | –
70 | C/C=C(/C)C(=O)O[C@H]1C(C)=C[C@]23C(=O)[C@@H](C=C(CO)[C@@H](O)[C@]12O)[C@H]1[C@@H](C[C@H]3C)C1(C)C [Ingenol Mebutate] | 1.1 | –
71 | Cc1cc(=O)c2c(O)c3c(cc2o1)OC(C)(C)[C@@H](O[C@@H]1O[C@H](CO)[C@@H](O)[C@H](O)[C@H]1O)C3 [Sec-O-Glucosylhamaudol] | -0.4 | –
